Experimental data reported in PubChem BioAssay (NCI).
This is part of a sample that, as a whole, favours compounds with a hit. Of some 79,000 tested, about 15% had one in any assay. Unmarked numbers belong to inactive results. Cut-off read from the data, not from the text of the source: active = growth inhibition above about 70%; inactive = the rest.

Test: NCI Yeast Anticancer Drug Screen. Data for the cln2 rad14 strain (AID 165);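 note: 0% = growth equal to vehicle treated cultures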
Conditions: S. cerevisiae cln2 rad14 strain, at 50.0 µM, hits give high values
Procedure: Growth inhibition of yeast strains with defined genetic alterations is measured as a screen for potential anti-cancer activity. Selected strains with alterations in DNA damage repair or cell cycle control were exposed to compounds and growth inhibition was measured relative to vehicle treated controls. The strain used in this assay is cln2 rad14
Compound `CCOC(=O)c1c[nH]c2c(=O)n(C)c(=O)[nH]c12` has a growth inhibition of -28.8%. Compound `COc1ccc(S(=O)(=O)c2ccc(F)cc2)cc1` has a growth inhibition of -5.8%. Compound `N#CCC1(O)c2ccccc2-c2ccccc21` has a growth inhibition of -6.25%. Compound `O=C(NCCc1c[nH]c2ccccc12)C1CCCCC1` has a growth inhibition of -25.6%. Work on `COc1ccc(-n2c(CCCC(=O)O)nc3c2C(=O)c2ccccc2C3=O)cc1` yielded a growth inhibition of 17.1%. With `CC(C)(C)c1ccc(O)c(C(O)c2cccnc2)c1` (stereo not given) the growth inhibition was 13.9%. Compound `CS(=O)(=O)Nc1cccc(C(=O)O)c1` has a growth inhibition of -2.85%. Compound `CCCCCC[C@H](C/C=C\CCCCCCCC(=O)OCCCC)OC(C)=O` has a growth inhibition of -14.2%. `FC(F)(F)c1ccccc1N=Cc1cccs1` showed a growth inhibition of 3.05%. In the case of `CC(=O)Nc1ccc([N+](=O)[O-])cc1Cl`, the growth inhibition is reported as -3.15%. `Nc1ncnc2c(C3OC(CO)C(O)C3O)nsc12` (stereo not given) gave a growth inhibition of -15.2%. Compound `CCCOc1cc2c(cc1C(C)c1ccc(OCC)c(C)c1)OCO2` (stereo not given) has a growth inhibition of -94%. `S=c1[nH]ncn2nc3ccccc3c12` showed a growth inhibition of -45.5%. With `CCC(C(=O)NC1c2ccccc2Oc2ccccc21)c1ccccc1` (stereo not given) the growth inhibition was -12.4%. Compound `C#CCOCn1cc(C)c(=O)[nH]c1=O` has a growth inhibition of 10.4%. With `Cc1cccc(C[N+](C)(C)CCO)c1C` the growth inhibition was 6.7%. Work on `Cc1cc(N=Nc2ccc(C(=O)Nc3ccc4cc(S(=O)(=O)O)ccc4c3)cc2)c(N)c(N=Nc2ccc(N=Nc3ccc(O)c(C(=O)O)c3)cc2)c1N` yielded a growth inhibition of -21.9%. With `N#CNc1nc(N)cc(=O)[nH]1` the growth inhibition was 3%. For `COc1cc(-c2cc(=O)c3c(O)c(OC)c(OC)cc3o2)ccc1O`, the growth inhibition was -22.1%. With `CN(C)c1ccc(/C=C(\C#N)c2cccc(Br)c2)cc1` the growth inhibition was -11.3%. `CN(C)CC(O)CO` (stereo not given) gave a growth inhibition of -45.1%. With `COc1cc2c(cc1Cc1cc(OC)c(OC)c(OC)c1)OCO2` the growth inhibition was -3.15%. `O=[N+]([O-])c1cccc(N=Cc2ccccc2)c1` gave a growth inhibition of 8.15%. With `Cc1csc2nc(-c3ccco3)nn12` the growth inhibition was 15.9%. `COc1ccccc1NC(=O)CCl` showed a growth inhibition of 18.8%. `COc1ccc(C(O)C(O)(c2ccccc2)c2ccc(OC)cc2)cc1` (stereo not given) showed a growth inhibition of -19.1%. Compound `O=c1nc(Sc2ccccc2)ccn1C1OC(CO)C(O)C1O` (stereo not given) has a growth inhibition of 9.35%. For `C1=C[CH]([Sn]([CH]2C=Cc3ccccc32)([CH]2C=Cc3ccccc32)[CH]2C=Cc3ccccc32)c2ccccc21` (stereo not given), the growth inhibition was -6.4%. Compound `Cc1[nH]c(=O)n2c(C)nnc2c1C(=O)O` has a growth inhibition of -10.2%. For `ClC(Cl)(Cl)C1CCC2CCCC21` (stereo not given), the growth inhibition was 6.1%. `CCCCCCCCCCCC(=O)CC(=O)c1c(O)cccc1O` gave a growth inhibition of 0.1%. Compound `CCNC1=CC(=O)c2ncccc2C1=O` has a growth inhibition of -8.25%. `COP(=O)(CC(=O)C1OC(C)(C)OC1C(O)COCc1ccccc1)OC` (stereo not given) showed a growth inhibition of 14.3%. `COC(=O)C1(Cc2ccc3c(c2)CCC3)Cc2ccccc2C1` showed a growth inhibition of 5.2%. In the case of `C/C=C/C(=O)OCCCCCCCCCCCCCCCCCC`, the growth inhibition is reported as 8%. For `CC1(C)CC2=C(Sc3ccccc3N2)C(=O)C1C(=O)C(=O)Nc1cc(Cl)ccc1Cl` (stereo not given), the growth inhibition was -28.3%. `COc1cc(C(O)C(CO)Oc2c(OC)cc(C3OCC4C(c5cc(OC)c(O)c(OC)c5)OCC34)cc2OC)ccc1O` (stereo not given) showed a growth inhibition of 10%. Work on `Oc1ccc2ccccc2c1C(c1ccccc1)N1CCOCC1` (stereo not given) yielded a growth inhibition of -24.7%. For `Cc1cc(Br)cc(C)c1NC(=O)C(=O)C(C(=O)c1ccncc1)C1OC(=O)c2ccccc21` (stereo not given), the growth inhibition was 15.8%. Work on `CCCCC1(CC)COC2(CCCC2)OC1` yielded a growth inhibition of 3.2%.
